The record followed here is PubChem BioAssay (NCATS).

Inconclusive results are not listed. Activity calls are given as the source filed them. The call rests on the fitted dose curve; in most records, active means well fitted inhibition curve with a large enough effect; inconclusive means small, poorly fitted or top-dose-only effect; inactive means flat fitted curve, though single readings scatter.

This assay addresses Aldehyde dehydrogenase, mitochondrial (Homo sapiens) (UniProt P05091). As to the kind of experiment: qHTS for Inhibitors of the Aldehyde Dehydrogenase Family (ALDH2) Primary screen (AID 2061308).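 Further: plate controls were vehicle for no effect and reference inhibitor for full effect; nearly all actives have a fitted effect of over 55% in size.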 The settings on record: ALDH2 enzyme inhibition qHTS, 1536-well; series mostly up to 56 µM; activity change, negative = inhibition: at the top concentration.
On to `O=C1c2ccccc2C(=O)N1c1noc2ccccc12`, for which the “activity change, negative = inhibition” value is -9.83% (inactive).

Regarding `CC(=O)Nc1sc2c(c1-c1ccc3c(c1)OCO3)CCNC2`, the “activity change, negative = inhibition” value is -10.6% (inactive).

Take `CCC(=O)NC(c1ccc(C)cc1)c1cc([N+](=O)[O-])c2cccnc2c1O` (stereo not given): the “activity change, negative = inhibition” value was 0.549% (inactive).

Regarding `CC(=O)c1ccc(N2CCN(S(=O)(=O)c3ccc(N4CCCC4=O)cc3)CC2)cc1`, the “activity change, negative = inhibition” value is -2.96% (inactive).

`O=[S+]([O-])(c1ccc2c(c1)OCCO2)N1CCN([S+](=O)([O-])c2c(Cl)cc(Cl)cc2Br)CC1`: the “activity change, negative = inhibition” value was -0.912% (inactive).

Turning to `Cn1cnc(CN=C2NC3=C(C(=O)CCC3)C(c3[nH]ncc3Cl)N2)c1` (stereo not given), the “activity change, negative = inhibition” value was -20% (inactive).

On to `Cc1cc(NS(=O)(=O)c2ccc(NC(=O)Cc3ccc(C)c(F)c3)cc2)no1`, for which the “activity change, negative = inhibition” value was 8.12% (inactive).

Turning to `C#C[C@]1(O)CC[C@H]2[C@@H]3CCC4=C/C(=N/O)CC[C@@H]4[C@H]3CC[C@@]21CC`, the “activity change, negative = inhibition” value is 3.06% (inactive).

For the compound `CNc1nc(-c2ccc3c(N)n[nH]c3c2)cc(N2CC(C(=O)NC3CCCCC3)CCC2C)n1` (stereo not given), the “activity change, negative = inhibition” value is 3.28% (inactive).

Take `Fc1cc(Nc2nc(-c3ccncc3)nc3ccccc23)ccc1-c1cc(F)c(F)c(F)c1`: the “activity change, negative = inhibition” value is 8.17% (inactive).

`O=C(Nc1cccnc1)c1cccs1`: the “activity change, negative = inhibition” value is 8.57% (inactive).

As to `CC1OC2OC3C(OCC(O)C3O)OC(=O)C34CCC(C)(C)CC3C3=CCC5C6(C)CC(O)C(OC7OC(CO)C(O)C(O)C7OC7OCC(OC(=O)CC(C)(O)CC(=O)OC1C(OC1OCC(O)C(O)C1O)C2O)C(O)C7O)C(C)(CO)C6CCC5(C)C3(C)CC4O` (stereo not given), the “activity change, negative = inhibition” value was 1.27% [at 28 µM] (inactive).

In the case of `CCCCN(C)C(=O)Cn1nc(-c2ccc(F)cc2)ccc1=O`, the “activity change, negative = inhibition” value is 5.04% (inactive).

Regarding `Fc1cc(Nc2nc(-c3ccncc3)nc3ccccc23)ccc1-c1cccc(OC(F)(F)F)c1`, the “activity change, negative = inhibition” value was -5.74% (inactive).

Take `O=C(OCC#CCSc1nnc(-c2cccc3ncccc23)o1)c1ccc(F)cc1`: the “activity change, negative = inhibition” value is -13.8% (inactive).

As to `Cc1cc(C)nc(NC(=S)N2CCN(c3ncnc4sccc34)CC2)c1`, the “activity change, negative = inhibition” value is 10.4% (inactive).

For `Cc1ccc(C(=O)Nc2nnc(-c3ccco3)o2)cc1`, the “activity change, negative = inhibition” value was -1.93% (inactive).

Turning to `Cc1ccc(OCCn2c(CCNC(=O)C3CC3)nc3ccccc32)cc1`, the “activity change, negative = inhibition” value is -1.99% (inactive).

For the compound `CC(=O)Nc1cc2c(s1)CNCC2`, the “activity change, negative = inhibition” value was -7.2% (inactive).

Take `N#Cc1nc(Nc2cccc(C(F)(F)F)c2)nc(NC2CCCC2)n1`: the “activity change, negative = inhibition” value was 4.18% (inactive).

As to `C=CCNc1oc(C2CCCC2)nc1C#N`, the “activity change, negative = inhibition” value is 11.6% (inactive).

For the compound `COc1cc(OC)cc(C2=Nn3c(nnc3-c3ccccc3OC)SC2)c1`, the “activity change, negative = inhibition” value is 10.2% (inactive).

For `Cc1cc2c(s1)c1cnn(Cc3ccc(Br)cc3F)c(=O)c1n2C`, the “activity change, negative = inhibition” value was -6.38% (inactive).

With `Cc1ccsc1CN(C)c1ncnc2ccc(-c3ccc([C@@H](C)O)o3)cc12`, the “activity change, negative = inhibition” value was 0.702% (inactive).

In the case of `Cc1ccc(S(=O)(=O)Nc2cncc(C(=O)Nc3nc(-c4ccccc4)cs3)c2)cc1`, the “activity change, negative = inhibition” value was 7.72% (inactive).

Take `CC(C)(C)NC(=O)N1CCC(C(=O)Nc2ccc([S+](=O)([O-])Nc3nccs3)cc2)CC1`: the “activity change, negative = inhibition” value was 6.79% (inactive).

Consider `Cc1ccc(-c2ccc(=O)n(CC(=O)N(C)C(C)c3ccco3)n2)cc1` (stereo not given), for which the “activity change, negative = inhibition” value was -3.05% (inactive).

As for `CNc1oc(-c2ccc(F)cc2)nc1C#N`, the “activity change, negative = inhibition” value was 10.1% (inactive).

Turning to `Cc1ccc(-c2cc(C(=O)Nc3ccccc3Cl)c3ccccc3n2)cc1C`, the “activity change, negative = inhibition” value is 4.91% (inactive).

Take `CC(C)Oc1cccc(-c2ccnc(N3CCC(C(N)=O)CC3)n2)c1`: the “activity change, negative = inhibition” value is 14.4% (inactive).

With `N#Cc1ccc(CSc2nc3ncc(Br)cc3[nH]2)cc1`, the “activity change, negative = inhibition” value was 20% (inactive).

In the case of `CC(C)(C#CCSc1nnc(-c2cccc3ccccc23)o1)OC(=O)c1ccc(F)cc1`, the “activity change, negative = inhibition” value is -6.49% (inactive).

As for `COc1ccc(OC)c(C2=Nn3c(nnc3-c3cccc(OC)c3OC)SC2)c1`, the “activity change, negative = inhibition” value is 2.17% (inactive).

On to `COc1ccc(-n2cnc3c(c2=N)C(c2cccc(OC)c2)c2c(ccc4ccccc24)O3)cc1` (stereo not given), for which the “activity change, negative = inhibition” value was 14.8% (inactive).

Turning to `C/C=C(\C)[C@@H]1C(C)=C[C@@H]2[C@H]([C@@H]1/C=C/C=C/C(=O)O)[C@@H](C)CC[C@@H]2O`, the “activity change, negative = inhibition” value was 5.26% (inactive).

Regarding `Cc1cc(C)n2ncc(C(=O)Nc3ccc(C(F)(F)F)cc3)c2n1`, the “activity change, negative = inhibition” value was 5.05% (inactive).

As for `O=[S+]([O-])(Nc1ccccc1)c1ccc(NCc2cccc(C(F)(F)F)c2Cl)cc1`, the “activity change, negative = inhibition” value was -17.6% (inactive).

Regarding `COc1ccccc1-c1nnc2n1N=C(c1ccc(OC(F)F)c(OCC3CC3)c1)CS2`, the “activity change, negative = inhibition” value is 4.66% (inactive).

As to `Cc1nc(C)c2c(n1)N(Cc1ccc(-c3ccccc3-c3nn[nH]n3)cc1)C(=O)CC2`, the “activity change, negative = inhibition” value was -7.53% (inactive).

As for `O=C(NCCc1nc2ccccc2[nH]1)C1CCCCC1`, the “activity change, negative = inhibition” value was -13.5% (inactive).
